Sampled rows, rich in hits. Any-hit rate of the full collection: about 0.95%.
RE007 growth inh: less growth of the S. pombe RE007 Vpr strain. S. pombe RE007 Vpr strain, BacTiter-Glo ATP luminescence, 24 h. Potency, µM (titrated, usually from 92.2 µM), most hits filed as inhibitors. hit rate 0.21% among 360,000. AID 651644; active = well fitted falling curve with a large enough effect; inconclusive = small, poorly fitted or top-dose-only effect; inactive = no such curve, though single readings can be large or run the other way; also: nearly all actives have a fitted effect of over 50% in size
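Fission yeast strain RE007, carrying one chromosomally integrated HIV-1 vpr copy, was seeded at OD 0.01 in PMG+AL medium with 23 nL pinned compound. After 24 h at 30 °C and 99% humidity, viability was read by BacTiter-Glo luminescence.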
Giardia FBPA inh-1: inhibitors of Giardia lamblia fructose-1,6-bisphosphate aldolase; hit rate 0.71% among 290,000; purified Giardia FBPA; A8B2U2; Potency, µM (top dose mostly 59.6 µM), actives largely listed as inhibitors; AID 2451; also: nearly all actives have a fitted effect of over 55% in size
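40 nM FBPA preincubated 10 min at RT with compound (up to 57.5 uM final), then substrate plus GAPDH/TPI/NAD/arsenate coupling and diaphorase/resazurin added. Fluorescence read after 20 min at RT, 525/598 nm.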
Tb PYK inh: inhibitors of Trypanosoma brucei pyruvate kinase; Potency, µM (highest dose often 76.8 µM), usual class: inhibitors; TbPYK enzyme, Kinase-Glo Plus ATP luminescence, 45 min; hit rate 0.12% among 410,000; AID 624173; also: nearly all actives have a fitted effect of over 50% in size
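Quantitative HTS: titrated library compounds versus trypanosomal pyruvate kinase in TEA buffer (pH 7.2) containing KCl, MgCl2, BSA and Tween-20. Reactions were initiated with ADP, 130 uM final. Kinase-Glo Plus luminescence was read after 45 min at RT.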
LmPK inh: inhibitors of Leishmania mexicana pyruvate kinase; Q27686; purified LmPK, Kinase-Glo ATP luminescence, 1 h; Potency, µM (series often up to 57.5 µM), actives largely listed as inhibitors; hit rate 0.37% among 290,000; AID 1721
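Screened at intermediate enzyme activity to detect both inhibitors and activators: LmPK at 0.1 nM, with a 0.5 nM enzyme column as activation reference. PEP 0.5 mM, ADP 0.1 mM; ATP detected by luminescence after 1 h.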
Giardia growth: blocks growth of Giardia lamblia trophozoites. Giardia lamblia trophozoite growth inhibition. hit rate 5% among 1,500. Potency, µM (top dose mostly 57.5 µM), hits mostly inhibitors. shares compounds with Giardia FBPA inh-1. AID 2785;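 also: trophozoites exposed to compound for 48 h at 37 °C; nearly all actives have a fitted effect of over 70% in size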
Mammal cell tox: counter-screen for Giardia aldolase inhibitors: mammalian cell toxicity; shares compounds with Giardia FBPA inh-1; AID 2786; mammalian cell viability counter-screen, qHTS; Potency, µM (series often up to 57.5 µM), usual class: inhibitors; hit rate 4% among 1,500;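 also: Chinese hamster ovary cells used as mammalian cytotoxicity surrogate; viability measured as cellular ATP by luminescence; compound exposure lasted 48 h before reading; nearly all actives have a fitted effect of over 60% in size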
Giardia FBPA inh-2: confirmation of Giardia fructose-bisphosphate aldolase inhibitors. AID 2787. purified Giardia aldolase enzyme activity, qHTS. Potency, µM (top dose mostly 57.5 µM), hits mostly inhibitors. hit rate 5% among 1,500. shares compounds with Giardia FBPA inh-1; also: nearly all actives have a fitted effect of over 45% in size
Rabbit FBPA inh: blocks rabbit muscle aldolase in Giardia aldolase selectivity test. shares compounds with Giardia FBPA inh-1. Rabbit muscle FBPA enzyme inhibition, selectivity counter-screen. Potency, µM (highest dose often 57.5 µM), actives largely listed as inhibitors. hit rate 4% among 1,500. AID 2794; also: nearly all actives have a fitted effect of over 60% in size
Target sequence (P00883 whole entry, looked up): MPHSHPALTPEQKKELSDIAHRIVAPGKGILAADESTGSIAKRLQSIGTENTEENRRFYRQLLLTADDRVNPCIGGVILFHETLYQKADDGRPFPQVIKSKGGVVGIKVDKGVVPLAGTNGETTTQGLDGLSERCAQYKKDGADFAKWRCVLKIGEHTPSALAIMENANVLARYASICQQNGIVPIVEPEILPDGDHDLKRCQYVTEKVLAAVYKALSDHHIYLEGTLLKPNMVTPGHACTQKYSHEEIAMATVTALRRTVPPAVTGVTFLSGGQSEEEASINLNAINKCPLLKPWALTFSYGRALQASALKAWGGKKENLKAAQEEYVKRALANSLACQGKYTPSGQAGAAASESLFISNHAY
GAPDH coupling: GAPDH inhibition flagged for Giardia aldolase hits | Potency, µM (doses to about 57.5 µM), usual class: inhibitors | shares compounds with Giardia FBPA inh-1 | GAPDH coupling enzyme counterscreen, biochemical, qHTS | AID 2795 | hit rate 6% among 1,500; also: nearly all actives have a fitted effect of over 55% in size
Numbers stand for hits; i = inactive; ? = inconclusive; nt = no result given; [ ] = remark or other dose. Unless noted, calls follow the shape of the dose curve; as a rule, active = well fitted curve in the direction sought with a large enough effect; inconclusive = small, poorly fitted or top-dose-only effect, or another doubt; inactive = no such curve, though single readings can be large; an effect the other way counts as inactive or inconclusive.

SMILES	RE007 growth inh	Giardia FBPA inh-1	Tb PYK inh	LmPK inh	Giardia growth	Mammal cell tox	Giardia FBPA inh-2	Rabbit FBPA inh	GAPDH coupling
COc1ccc(N2C(=O)CC(N3CCN(c4ccccc4F)CC3)C2=O)cc1 (stereo not given)	i	i	i	i	nt	nt	nt	nt	nt
Cc1ccc(C(=O)CSc2ncn[nH]2)cc1	i	28µM	i	i	i[10.4 µM]	i	i	i	i
O=C(Nc1nnc(-c2ccncc2)o1)c1ccccc1	i	16µM	i	i	8.9µM	i	i	i	i
CSc1ccc(/C=N/NC(=O)c2ccc(-n3cnnn3)cc2)cc1	i	nt	i	nt	nt	nt	nt	nt	nt
CCOC(=O)Cc1csc(NC(=O)CN2CCOCC2)n1	i	14.1µM	i	i	i[10.4 µM]	i	i	i	i
CCOc1ccc(NC(=S)NC(=O)c2c(Br)cnn2C)c([N+](=O)[O-])c1	i	i	i	i	nt	nt	nt	nt	nt
O=C(NCc1ccc2c(c1)CCN2C(=O)c1ccc(F)cc1)c1ccco1	nt	nt	i	nt	nt	nt	nt	nt	nt
COc1cc(/C=N/NC(=O)c2ccncc2)ccc1OC(C)=O	i	i	i	i	nt	nt	nt	nt	nt
CCN(CC)S(=O)(=O)c1ccc(C)c(NC(=O)CN2CCN(Cc3ccccc3)CC2)c1	i	20µM	i	i	i[10.4 µM]	i	i	i	i
O=C(Cn1c(=O)n(Cc2nc(-c3ccccc3)no2)c(=O)c2cc3c(cc21)OCO3)Nc1cccc(C(F)(F)F)c1	nt	nt	i	nt	nt	nt	nt	nt	nt
Cc1ccc(NC(=S)N(CCN(C)C)Cc2cccs2)c(C)c1	i	14.1µM	?	i	i[10.4 µM]	i	i	i	i
CC1OC(OCC2OC(Oc3cc(O)c4c(c3)OC(c3ccc(O)cc3)CC4=O)C(O)C(O)C2O)C(O)C(O)C1O (stereo not given)	nt	i	nt	nt	nt	nt	nt	nt	nt
O=C(c1cc2ncc(CCCl)cn2n1)N1CCCCCC1	i	i	i	i	nt	nt	nt	nt	nt
COc1ccc(CCNC(=O)CSCc2nc(-c3cccc(C)c3)oc2C)cc1OC	nt	nt	i	nt	nt	nt	nt	nt	nt
COc1ccc(CN2CCCC(C(=O)N3CCCCC3)C2)c(OC)c1 (stereo not given)	i	?	i	i	nt	nt	nt	nt	nt
CC1(C)Cc2sc3c(=O)[nH]c(=S)[nH]c3c2CO1	i	10µM	?	i	i	i	i	i	i
O=c1c2ccccc2n2c(=S)[nH]nc2n1-c1ccccc1	i	7.1µM	?	i	i	i	i	i	i
Cc1ccc(CCNC(=O)c2c[nH]c3ccc(S(=O)(=O)Nc4cccc(C(F)(F)F)c4)cc3c2=O)cc1	nt	nt	i[15.4 µM]	nt	nt	nt	nt	nt	nt
O=C(CCC1CCN(Cc2ccccc2)CC1)c1ccc2c(c1)NCCCC2	nt	nt	i	nt	nt	nt	nt	nt	nt
O=C(Cn1c(=O)n(-c2cccc(Cl)c2)c(=O)c2sc3ccccc3c21)N1CCCC1	nt	nt	i	nt	nt	nt	nt	nt	nt
Cc1ccc(-n2c(-c3cc(-c4ccco4)[nH]n3)n[nH]c2=S)c(Br)c1	i	i	?	?	nt	nt	nt	nt	nt
CNC(=S)N/N=C/c1ccc(-c2ccc(C(=O)O)cc2)o1	?	18µM	i	14µM	i[10.4 µM]	i	i	i	i
CC(=O)N1CCN(C(=S)NC(=O)c2c(-c3ccccc3Cl)noc2C)CC1	i	16µM	i	i	i[10.4 µM]	i	i	i	i
CCc1nnc(NC(=O)CSc2nncc(=O)n2N)s1	i	25µM	i	i	i	i	i	i	i
O=c1cnnc(N/N=C/C2CC=CCC2)[nH]1 (stereo not given)	i	20µM	i	i	?	i	i	i	i
SMILES	RE007 growth inh	Giardia FBPA inh-1	Tb PYK inh	LmPK inh	Giardia growth	Mammal cell tox	Giardia FBPA inh-2	Rabbit FBPA inh	GAPDH coupling
Cc1ccc(CC(=O)Nc2c(C(=O)N3CCN(c4ccccc4F)CC3)oc3ccccc23)cc1	nt	nt	i	nt	nt	nt	nt	nt	nt
COc1cc(/C=N\Nc2nncn2N)ccc1OC(C)=O	i	25µM	i	i	i	i	?	?	?
CC12C=CC(=O)C=C1CCC1C2C(O)CC2(C)C1CCC2(O)C(=O)COC(=O)CCC(=O)O (stereo not given)	nt	nt	i	nt	nt	nt	nt	nt	nt
CC(C)CC(=O)N1CCC(N(CCc2ccccc2)Cc2ccccc2)CC1	i	25.1µM	i	i	i	i	i	i	i
COc1cccc(-c2cc(=O)c3cc(NC(=O)c4cccnc4)ccc3[nH]2)c1	nt	i	nt	nt	nt	nt	nt	nt	nt
COc1ccc(CNC(=O)C2CCCN(S(=O)(=O)c3ccc4c(ccn4C)c3)C2)c(OC)c1 (stereo not given)	nt	nt	i	nt	nt	nt	nt	nt	nt

Screening results deposited in PubChem by National Center for Advancing Translational Sciences (NCATS).
